Results taken from PubChem BioAssay AID1159580 (chemical genetic matrix, 2015).
“And” between values parts separate entries of the source, which are not always exact repeats. Equal values may be shown once. The whole screen tested about 5,500 compounds, of which about 2,000 (36%) were called active. Not shown: some 18% with an inconclusive outcome. No stated cut-off is given here; in the data, active means normalized growth mostly below about 0.91 (no sharp cut-off); inconclusive means no clear call, values can overlap the other calls; inactive means mostly above about 0.92. The list shows a part of the results.

Test: chemical genetic growth profiling, strain panel (AID 1159580);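 further: tested at 20 µM; growth read once vehicle control cultures reached saturation at 30 °C; 1 = growth at the plate median or of vehicle wells; lower values mean less growth of the strain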
Conditions: S. cerevisiae deletion strains, growth OD

Measured: normalized growth

CC(CCc1ccccc1)NC(C)C(O)c1ccc(O)cc1 (stereo not given)
inactive: locus YAL021C, strain ccr4, hits give low values 0.992 | locus YAL026C, strain drs2, hits give low values 0.995 | locus YAL030W, strain snc1, hits give low values 0.999 | locus YAL040C, strain CLN3, hits give low values 1.01 | locus YBL061C, strain skt5, hits give low values 0.997 | locus YBR009C, strain hhf1, hits give low values 1 | locus YBR021W, strain FUR4, hits give low values 0.997 | locus YBR023C, strain chs3, hits give low values 1.01 | locus YBR171W, strain sec66, hits give low values 1.01 | locus YBR229C, strain ROT2, hits give low values 0.955 | locus YBR231C, strain swc5, hits give low values 1 | locus YBR279W, strain paf1, hits give low values 0.995 | locus YCL011C, strain gbp2, hits give low values 1.01 | locus YCL016C, strain dcc1, hits give low values 1.01 | locus YCL029C, strain bik1, hits give low values 0.981 | locus YCL061C, strain MRC1 (second series), hits give low values 1 | locus YCL061C, strain MRC1, hits give low values 0.998 | locus YCL069W, strain vba3, hits give low values 0.998 | locus YCR088W, strain abp1, hits give low values 1.01 | locus YDL005C, strain med2, hits give low values 0.999 | locus YDL035C, strain GPR1, hits give low values 0.977 | locus YDL040C, strain nat1, hits give low values 1 | locus YDL074C, strain BRE1, hits give low values 0.953 | locus YDL101C, strain DUN1, hits give low values 0.978 | locus YDL134C, strain PPH21, hits give low values 1 | locus YDL185W, strain tfp1, hits give low values 0.984 | locus YDL192W, strain arf1, hits give low values 0.992 | locus YDR001C, strain nth1, hits give low values 0.999 | locus YDR069C, strain doa4, hits give low values 0.977 | locus YDR101C, strain arx1, hits give low values 0.998 | locus YDR137W, strain rgp1, hits give low values 0.989 | locus YDR150W, strain NUM1, hits give low values 0.984 | locus YDR159W, strain sac3, hits give low values 0.99 | locus YDR162C, strain NBP2, hits give low values 0.991 | locus YDR195W, strain ref2 1 | locus YDR297W, strain sur2, hits give low values 0.993 | locus YDR318W, strain mcm21, hits give low values 1 | locus YDR334W, strain swr1, hits give low values 1.01 | locus YDR335W, strain msn5, hits give low values 0.995 | locus YDR363W, strain ESC2, hits give low values 0.998 | locus YDR388W, hits give low values 0.993 | locus YDR392W, strain spt3, hits give low values 0.963 | locus YDR502C, strain sam2, hits give low values 1 | locus YEL003W, strain gim4, hits give low values 0.979 | locus YEL037C, strain rad23, hits give low values 1 | locus YEL061C, strain CIN8 (second series), hits give low values 1 | locus YEL061C, strain CIN8, hits give low values 0.987 | locus YER002W, strain NOP16, hits give low values 1 | locus YER015W, strain faa2, hits give low values 0.998 | locus YER016W, strain bim1, hits give low values 0.999 | locus YER110C, hits give low values 0.962 | locus YER111C, strain swi4, hits give low values 0.999 | locus YER155C, strain BEM2 (second series), hits give low values 1 | locus YER155C, strain BEM2, hits give low values 0.993 | locus YER167W, strain BCK2, hits give low values 0.99 | locus YFR010W, strain ubp6, hits give low values 1 | locus YGL078C, strain dbp3, hits give low values 0.993 | locus YGL086W, strain mad1, hits give low values 0.975 | locus YGL167C, strain pmr1, hits give low values 1 | locus YGL173C, strain kem1, hits give low values 1.01 | locus YGL227W, strain vid30, hits give low values 1 | locus YGL240W, strain doc1, hits give low values 0.993 | locus YGL248W, strain PDE1, hits give low values 0.97 | locus YGL253W, strain hxk2, hits give low values 0.997 | locus YGR078C, strain PAC10, hits give low values 0.981 | locus YGR135W, strain pre9, hits give low values 0.989 | locus YGR229C, strain SMI1, hits give low values 0.989 | locus YGR252W, strain gcn5, hits give low values 0.974 | locus YHR013C, strain ard1, hits give low values 0.991 | locus YHR027C, strain rpn1, hits give low values 1.02 | locus YHR030C, strain SLT2, hits give low values 0.995 and 0.972 | locus YHR079C, strain IRE1 (second series), hits give low values 1 | locus YHR079C, strain IRE1, hits give low values 0.959 | locus YHR094C, strain hxt1, hits give low values 1 | locus YHR129C, strain ARP1, hits give low values 0.987 | locus YHR142W, strain chs7, hits give low values 1.01 | locus YHR200W, strain rpn10, hits give low values 0.997 | locus YIL066C, strain RNR3, hits give low values 0.988 | locus YIL073C, strain SPO22, hits give low values 0.979 | locus YIL125W, strain kgd1, hits give low values 0.989 | locus YIR030C, strain dcg1, hits give low values 0.983 | locus YJL092W, strain hpr5, hits give low values 1.01 | locus YJL095W, strain BCK1 (second series), hits give low values 1.02 | locus YJL095W, strain BCK1, hits give low values 0.981 and 0.985 | locus YJL115W, strain asf1, hits give low values 1.01 | locus YJL129C, strain trk1, hits give low values 0.98 | locus YJL134W, strain LCB3, hits give low values 0.993 | locus YJL154C, strain vps35, hits give low values 0.996 | locus YJL164C, strain tpk1, hits give low values 0.992 | locus YJL166W, strain qcr8, hits give low values 1 | locus YJL168C, strain set2, hits give low values 0.991 | locus YJL187C, strain SWE1 (second series), hits give low values 0.982 | locus YJL187C, strain SWE1, hits give low values 1 | locus YJR043C, strain POL32, hits give low values 1 | locus YJR066W, strain TOR1, hits give low values 0.925
